The whole screen tested about 5,500 compounds, of which about 2,000 (36%) were called active. Not shown: some 18% with an inconclusive outcome. No stated cut-off is given here; in the data, active means normalized growth mostly below about 0.91 (no sharp cut-off); inconclusive means no clear call, values can overlap the other calls; inactive means mostly above about 0.92. Some of the results follow.
Test: chemical genetic growth profiling, strain panel (AID 1159580);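 further: tested at 20 µM; growth read once vehicle control cultures reached saturation at 30 °C; 1 = growth at the plate median or of vehicle wells; lower values mean less growth of the strain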
Conditions: growth OD

Measured: normalized growth

CCOC(=O)/C=C(\C)OP(=O)(OC)OC
inactive: S. cerevisiae deletion strains, locus YAL013W, strain DEP1, active compounds read low 0.973 | S. cerevisiae deletion strains, locus YBR021W, strain FUR4, active compounds read low 1.02 | S. cerevisiae deletion strains, locus YBR229C, strain ROT2, active compounds read low 0.948 | S. cerevisiae deletion strains, locus YCL029C, strain bik1, active compounds read low 0.989 | S. cerevisiae deletion strains, locus YDL035C, strain GPR1, active compounds read low 0.981 | S. cerevisiae deletion strains, locus YDL074C, strain BRE1, active compounds read low 0.937 | S. cerevisiae deletion strains, locus YDL101C, strain DUN1, active compounds read low 0.967 | S. cerevisiae deletion strains, locus YDL134C, strain PPH21, active compounds read low 0.989 | S. cerevisiae deletion strains, locus YDL185W, strain tfp1, active compounds read low 0.983 | S. cerevisiae deletion strains, locus YDL192W, strain arf1, active compounds read low 0.992 | S. cerevisiae deletion strains, locus YDR101C, strain arx1, active compounds read low 1 | S. cerevisiae deletion strains, locus YDR150W, strain NUM1, active compounds read low 0.989 | S. cerevisiae deletion strains, locus YDR162C, strain NBP2, active compounds read low 0.982 | S. cerevisiae deletion strains, locus YDR318W, strain mcm21, active compounds read low 0.987 | S. cerevisiae deletion strains, locus YDR388W, active compounds read low 1.01 | S. cerevisiae deletion strains, locus YDR502C, strain sam2, active compounds read low 0.996 | S. cerevisiae deletion strains, locus YEL061C, strain CIN8, active compounds read low 0.99 | S. cerevisiae deletion strains, locus YER110C, active compounds read low 0.992 | S. cerevisiae deletion strains, locus YER155C, strain BEM2, active compounds read low 0.984 | S. cerevisiae deletion strains, locus YER167W, strain BCK2, active compounds read low 0.988 | S. cerevisiae deletion strains, locus YGL078C, strain dbp3, active compounds read low 1.01 | S. cerevisiae deletion strains, locus YGL086W, strain mad1, active compounds read low 0.993 | S. cerevisiae deletion strains, locus YGL248W, strain PDE1, active compounds read low 0.977 | S. cerevisiae deletion strains, locus YGR078C, strain PAC10, active compounds read low 0.983 | S. cerevisiae deletion strains, locus YGR135W, strain pre9, active compounds read low 0.988 | S. cerevisiae deletion strains, locus YGR229C, strain SMI1, active compounds read low 0.984 | S. cerevisiae deletion strains, locus YGR252W, strain gcn5, active compounds read low 0.998 | S. cerevisiae deletion strains, locus YHR030C, strain SLT2, active compounds read low 0.99 | S. cerevisiae deletion strains, locus YHR079C, strain IRE1 (second series), active compounds read low 1 | S. cerevisiae deletion strains, locus YHR094C, strain hxt1, active compounds read low 1.01 | S. cerevisiae deletion strains, locus YHR129C, strain ARP1, active compounds read low 0.974 | S. cerevisiae deletion strains, locus YHR200W, strain rpn10, active compounds read low 0.994 | S. cerevisiae deletion strains, locus YIL066C, strain RNR3, active compounds read low 0.985 | S. cerevisiae deletion strains, locus YIL073C, strain SPO22, active compounds read low 1.03 | S. cerevisiae deletion strains, locus YIL125W, strain kgd1, active compounds read low 0.993 | S. cerevisiae deletion strains, locus YIR030C, strain dcg1, active compounds read low 0.996 | S. cerevisiae deletion strains, locus YJL095W, strain BCK1, active compounds read low 0.994 | S. cerevisiae deletion strains, locus YJL134W, strain LCB3, active compounds read low 0.987 | S. cerevisiae deletion strains, locus YJL168C, strain set2, active compounds read low 0.991 | S. cerevisiae deletion strains, locus YJL187C, strain SWE1 (second series), active compounds read low 0.983 | S. cerevisiae deletion strains, locus YJR043C, strain POL32, active compounds read low 0.985 | S. cerevisiae deletion strains, locus YJR075W, strain HOC1, active compounds read low 0.983 | S. cerevisiae deletion strains, locus YKL009W, strain mrt4, active compounds read low 0.947 | S. cerevisiae deletion strains, locus YKL068W, active compounds read low 0.998 | S. cerevisiae deletion strains, locus YKL085W, strain MDH1 (second series), active compounds read low 0.989 | S. cerevisiae deletion strains, locus YKL085W, strain MDH1, active compounds read low 0.989 | S. cerevisiae deletion strains, locus YKL190W, strain CNB1, active compounds read low 0.995 | S. cerevisiae deletion strains, locus YKR001C, strain vps1, active compounds read low 1 | S. cerevisiae deletion strains, locus YLR039C, strain RIC1, active compounds read low 0.976 | S. cerevisiae deletion strains, locus YLR058C, strain SHM2, active compounds read low 0.981 | S. cerevisiae deletion strains, locus YLR102C, strain apc9, active compounds read low 0.993 | S. cerevisiae deletion strains, locus YLR262C, strain YPT6, active compounds read low 0.977 | S. cerevisiae deletion strains, locus YLR268W, strain sec22, active compounds read low 0.998 | S. cerevisiae deletion strains, locus YLR330W, strain CHS5, active compounds read low 0.986 | S. cerevisiae deletion strains, locus YLR342W, strain FKS1 (second series), active compounds read low 1.02 | S. cerevisiae deletion strains, locus YLR371W, strain rom2, active compounds read low 0.996 | S. cerevisiae deletion strains, locus YLR418C, strain cdc73, active compounds read low 1.01 | S. cerevisiae deletion strains, locus YML016C, strain PPZ1, active compounds read low 0.986 | S. cerevisiae deletion strains, locus YML032C, strain rad52, active compounds read low 1 | S. cerevisiae deletion strains, locus YML124C, strain tub3, active compounds read low 1 | S. cerevisiae deletion strains, locus YMR078C, strain ctf18, active compounds read low 0.999 | S. cerevisiae deletion strains, locus YMR223W, strain ubp8, active compounds read low 0.996 | S. cerevisiae deletion strains, locus YMR263W, strain SAP30, active compounds read low 0.987 | S. cerevisiae deletion strains, locus YMR307W, strain GAS1, active compounds read low 1.04 | S. cerevisiae deletion strains, locus YNL067W, strain RPL9B, active compounds read low 0.982 | S. cerevisiae deletion strains, locus YNL128W, strain TEP1, active compounds read low 0.951 | S. cerevisiae deletion strains, locus YNL153C, strain GIM3, active compounds read low 0.985 | S. cerevisiae deletion strains, locus YNL233W, strain BNI4, active compounds read low 0.997 | S. cerevisiae deletion strains, locus YNL250W, strain rad50, active compounds read low 0.983 | S. cerevisiae deletion strains, locus YNL271C, strain bni1, active compounds read low 1 | S. cerevisiae deletion strains, locus YNL298W, strain CLA4, active compounds read low 1.01 | S. cerevisiae deletion strains, locus YNL307C, strain MCK1, active compounds read low 1.01 | S. cerevisiae deletion strains, locus YNL322C, strain KRE1, active compounds read low 0.977 | S. cerevisiae deletion strains, locus YNR052C, strain pop2, active compounds read low 0.996 | S. cerevisiae deletion strains, locus YOL006C, strain TOP1, active compounds read low 0.926 | S. cerevisiae deletion strains, locus YOL012C, strain htz1 0.854 | S. cerevisiae deletion strains, locus YOL147C, strain pex11, active compounds read low 1.01 | S. cerevisiae deletion strains, locus YOR061W, strain CKA2, active compounds read low 0.961 | S. cerevisiae deletion strains, locus YOR069W, strain VPS5, active compounds read low 0.99 | S. cerevisiae deletion strains, locus YOR136W, strain idh2, active compounds read low 0.993 | S. cerevisiae deletion strains, locus YOR144C, strain elg1, active compounds read low 0.997 | S. cerevisiae deletion strains, locus YOR184W, strain ser1, active compounds read low 1.01 | S. cerevisiae deletion strains, locus YOR316C, strain cot1, active compounds read low 0.981 | S. cerevisiae deletion strains, locus YPL055C, strain LGE1, active compounds read low 0.975 | S. cerevisiae deletion strains, locus YPL241C, strain CIN2, active compounds read low 0.993 | S. cerevisiae deletion strains, locus YPR119W, strain clb2, active compounds read low 1 | S. cerevisiae deletion strains, locus YPR141C, strain kar3, active compounds read low 0.991 | S. cerevisiae deletion strains, locus YPR163C, strain tif3, active compounds read low 1.01 | S. cerevisiae deletion strains, locus YPR167C, strain met16, active compounds read low 0.995 | S. cerevisiae deletion strains, strain wtn01, active compounds read low 1 | S. cerevisiae strains, strain wild type, active compounds read low 0.985

— PubChem BioAssay AID1159580 (chemical genetic matrix, 2015)
